Reference: PubChem BioAssay
Activity calls are given as the source filed them. Unless noted, how the calls were made is not given here.

Tests used:
[1] = resazurin metabolic signal in HepG2 cells – cell-based, resazurin fluorescence, 24 h, PK04 Diversity Set, profiling panel (AID 1172); settings: HepG2 viability, higher = more signal; further: test concentration not given here
[2] = budding yeast growth changes without added modifier – OD600, strain BY4716, 24 h, basal condition, primary screen (AID 1173); settings: S. cerevisiae BY4716 growth, OD600, 24 h; higher = more signal, called active from +8 up or from −8 down
[3] = viability profiling in MM1S myeloma cells – cell-based, resazurin fluorescence, basal, 24 h, PK04 Diversity Set, profiling panel (AID 1174); settings: higher = more signal, called active from +8 up or from −8 down;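 further: MM1S multiple myeloma cell line; test concentration not given here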
[4] = biological target: Dihydroorotate dehydrogenase (quinone), mitochondrial (Plasmodium falciparum (isolate 3D7)) (UniProt Q08210); assay: inhibition of P. falciparum DHODH – biochemical, C-terminal His tag, absorbance 600 nm, primary screen (AID 1175); settings: PfDHODH enzyme, DCIP absorbance 600 nm; higher = more signal, called active from +8 up or from −8 down;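 further: recombinant parasite enzyme with a five histidine tag at its C terminus; test concentration not given here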
Sequence of Dihydroorotate dehydrogenase (quinone), mitochondrial (Plasmodium falciparum (isolate 3D7)) (Q08210 whole entry, looked up): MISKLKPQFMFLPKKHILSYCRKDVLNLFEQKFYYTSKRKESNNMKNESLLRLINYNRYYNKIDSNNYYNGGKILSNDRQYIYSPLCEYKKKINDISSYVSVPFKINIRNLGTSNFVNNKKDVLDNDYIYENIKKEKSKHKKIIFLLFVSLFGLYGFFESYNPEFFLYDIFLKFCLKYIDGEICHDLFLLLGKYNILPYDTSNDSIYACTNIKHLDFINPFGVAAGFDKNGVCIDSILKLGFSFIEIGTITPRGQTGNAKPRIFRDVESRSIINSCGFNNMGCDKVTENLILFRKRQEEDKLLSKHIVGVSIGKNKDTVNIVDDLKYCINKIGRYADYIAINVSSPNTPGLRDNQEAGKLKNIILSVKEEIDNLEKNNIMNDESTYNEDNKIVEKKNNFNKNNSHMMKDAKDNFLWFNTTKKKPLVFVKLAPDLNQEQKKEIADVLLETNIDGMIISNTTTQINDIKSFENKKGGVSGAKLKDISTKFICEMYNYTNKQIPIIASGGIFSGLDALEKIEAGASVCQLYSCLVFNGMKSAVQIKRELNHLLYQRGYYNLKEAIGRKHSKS

[5] = inhibition of PAO1 biofilm formation – strain PAO1, LB-PBS medium, absorbance 600 nm, primary screen (AID 1176); further: test concentration not given here; settings: P. aeruginosa PAO1 growth/biofilm, A600, 12 h; higher = more signal
[6] = growth modulation of vineyard yeast isolate – strain RM11-1a, OD600, basal, 24 h, primary screen (AID 1177);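 further: cultures grown under basal conditions with no added stressor; test concentration not given here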; settings: S. cerevisiae RM11-1a growth, OD600, 24 h; higher = more signal, called active from +8 up or from −8 down
[7] = growth of efflux-deficient E. coli DRC39 – strain DRC39, OD650, 24 h, E. coli filamentation inducers, primary screen (AID 1178);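 further: growth measured as culture turbidity by optical density at 650 nm; test concentration not given here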; settings: E. coli DRC39 acrAB, higher = more signal, called active from +8 up or from −8 down
[8] = growth of efflux-deficient E. coli DRC39 – strain DRC39, OD650, 48 h, E. coli filamentation inducers, primary screen (AID 1179);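 further: screen aims at cell division blockers that make cells filament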; settings: E. coli DRC39 delta-acrAB growth, higher = more signal, called active from +8 up or from −8 down
[9] = viability profiling in RPMI8226 myeloma cells – cell-based, resazurin fluorescence, basal, 24 h, PK04 Diversity Set, profiling panel (AID 1180); settings: higher = more signal;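 further: RPMI8826 multiple myeloma cell line at 5000 cells per well; test concentration not given here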
[10] = biological target: E3 ubiquitin-protein ligase XIAP (Homo sapiens) (UniProt P98170); assay: small molecules binding XIAP protein – biophysical, small-molecule microarray, fluorescence 635 nm, primary screen (AID 1181); settings: higher = more signal;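 further: score merges 667 nm emission and signal to noise over triplicate slides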
Sequence of E3 ubiquitin-protein ligase XIAP (Homo sapiens) (P98170 whole entry, looked up): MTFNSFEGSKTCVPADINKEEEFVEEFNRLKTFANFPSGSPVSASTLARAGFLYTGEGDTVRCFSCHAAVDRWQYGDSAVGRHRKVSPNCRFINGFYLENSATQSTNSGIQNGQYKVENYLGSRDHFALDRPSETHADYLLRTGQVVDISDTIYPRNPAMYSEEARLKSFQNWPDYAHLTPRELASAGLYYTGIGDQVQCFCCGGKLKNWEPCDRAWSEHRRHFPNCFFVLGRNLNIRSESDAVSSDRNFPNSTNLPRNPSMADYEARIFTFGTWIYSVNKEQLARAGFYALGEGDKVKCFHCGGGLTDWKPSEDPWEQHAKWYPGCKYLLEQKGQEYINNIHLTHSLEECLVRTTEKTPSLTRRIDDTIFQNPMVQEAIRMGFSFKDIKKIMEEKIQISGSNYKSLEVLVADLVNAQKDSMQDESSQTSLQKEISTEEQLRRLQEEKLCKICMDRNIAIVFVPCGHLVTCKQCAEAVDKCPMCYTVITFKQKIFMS

Compound	z-score [1]	z-score [2]	z-score [3]	composite z-score [4]	z-score [5]	z-score [6]	z-score [7]	z-score [8]	z-score [9]	composite z-score [10]
COc1ccc(NN2C(C(O)c3ccc(OC)c(OCc4ccccc4)c3)C=CC3C(=O)N(C4CCCCC4)C(=O)C32)cc1 (stereo not given)	1.03	-1.76 (inactive)	0.0269 (inactive)	-0.0522 (inactive)	0.946 (inactive)	-0.221 (inactive)	-0.101 (inactive)	1.19 (inactive)	0.0424	-0.141
COC(=O)[C@@]1(Cc2ccccc2)[C@H]2c3cc(C(=O)N4CCCC4)n(Cc4ccc(C)o4)c3C[C@H]2CN1C(=O)c1ccccc1	-1.59	0.476 (inactive)	-1.5 (inactive)	-0.376 (inactive)	0.399 (inactive)	-0.219 (inactive)	-0.691 (inactive)	-0.471 (inactive)	-2.47	0.0632
O=C(CS)NCCCCCCNC(=O)[C@H]1C[C@H]2C(=O)N3CCC[C@H]3C(=O)N2[C@H]1c1cccc(OCCO)c1	-0.162	0.232 (inactive)	-0.837 (inactive)	-0.15 (inactive)	0.0499 (inactive)	-0.656 (inactive)	-0.34 (inactive)	-0.596 (inactive)	-0.953	0.104
COc1ccc([Si](C)(C)[C@H]2[C@H](CCn3cc(CCO)nn3)O[C@@]3(C(=O)N(Cc4ccc(N5CCOC5=O)cc4)c4ccccc43)[C@@H]2C)cc1	-0.909	0.93 (inactive)	-2.57 (inactive)	0.604 (inactive)	0.802 (inactive)	1.22 (inactive)	0.864 (inactive)	0.562 (inactive)	-2.01	0.339
CCOC(=O)C1=CCC(c2ccc(C#N)cc2)N(S(=O)(=O)c2ccc(C)cc2)C1 (stereo not given)	-0.688	0.916 (inactive)	-1.35 (inactive)	-0.496 (inactive)	0.654 (inactive)	0.906 (inactive)	-0.445 (inactive)	0.435 (inactive)	-1.94	-0.187
Cc1ccc(S[C@]2(C(=O)NCc3ccccc3)CC(=O)N(Cc3ccccc3)[C@@H]2c2ccc(CO)cc2)cc1	-0.345	-0.27 (inactive)	0.0206 (inactive)	-0.465 (inactive)	0.429 (inactive)	0.265 (inactive)	-0.037 (inactive)	-0.472 (inactive)	-0.0925	-0.121
COC(=O)c1ccc(C(O)C2C=CC3C(=O)N(C)C(=O)C3N2NC(=O)OC(C)(C)C)o1 (stereo not given)	-0.784	0.483 (inactive)	-0.29 (inactive)	-0.0658 (inactive)	0.599 (inactive)	0.402 (inactive)	-0.685 (inactive)	-0.757 (inactive)	-0.212	1.42
COCCOC(=O)N1C(=O)[C@@]2(c3cc(C#CCNC(N)=O)ccc31)[C@H](c1ccccc1OCCO)N1[C@H](c3ccccc3)[C@H](c3ccccc3)OC(=O)[C@H]1[C@@H]2C(N)=O	-0.554	1.91 (inactive)	-0.279 (inactive)	1.39 (inactive)	0.971 (inactive)	2.64 (inactive)	-0.144 (inactive)	-0.375 (inactive)	0.138	-0.0525
COCC(=C=CC[C@H](O)c1ccc(OCCO)cc1)C[C@H](O)c1cc(Cl)cc(Cl)c1O	0.751	-18 (active)	0.668 (inactive)	-4.37 (inactive)	0.354 (inactive)	-22.1 (active)	1.43 (inactive)	1.27 (inactive)	0.708	0.0724
O=C1O[C@@H](c2ccccc2)[C@@H](c2ccccc2)N2[C@@H](c3ccccc3OCCO)[C@]3(C(=O)Nc4ccc(C#CC5(O)CCCCCC5)cc43)[C@@H](C(=O)Nc3nc4ccccc4s3)[C@H]12	-0.592	0.193 (inactive)	-3.35 (inactive)	0.18 (inactive)	2.5 (inactive)	1.86 (inactive)	-0.994 (inactive)	-1.19 (inactive)	-4.98	0.0077
CO[C@H]1O[C@H](CO)[C@@H](OC(=O)Nc2ccc3c(c2)OCO3)[C@H](OC(=O)Nc2ccccc2)[C@H]1OC(=O)Nc1ccccc1	-1.78	1.38 (inactive)	-3.14 (inactive)	1.15 (inactive)	-0.329 (inactive)	2.93 (inactive)	0.402 (inactive)	-0.728 (inactive)	-2.41	0.137
COCCOC(=O)N1C(=O)[C@@]2(c3cc(C#CCNC(N)=O)ccc31)[C@H](c1ccc(O)cc1)N1[C@H](c3ccccc3)[C@H](c3ccccc3)OC(=O)[C@H]1[C@@H]2C(=O)Nc1nc2ccccc2s1	1.51	-2.16 (inactive)	1.38 (inactive)	-1.96 (inactive)	3.22 (inactive)	-2.47 (inactive)	2.74 (inactive)	2.74 (inactive)	0.803	-0.115
